The source of these data is PubChem BioAssay AID686979 (National Center for Advancing Translational Sciences (NCATS), 2013).

SMILES strings stand for the structures. Out of some 420,000 compounds screened, about 50,000 (12%) were called active. A call without a number means that no potency is given here. Roughly 26% stayed inconclusive and do not appear here. Calls come from the whole dose curve; as a rule, active = well fitted inhibition curve with a large enough effect; inconclusive = small, poorly fitted or top-dose-only effect; inactive = flat fitted curve, though single readings scatter. Many of the other results were omitted from the sample, so actives are more common in it than they were.
Potency is the fitted concentration of half-maximal effect.

The nature of this test: qHTS for Inhibitors of human tyrosyl-DNA phosphodiesterase 1 (TDP1): qHTS in cells in presence of CPT. Note: nearly all actives have a fitted effect of over 55% in size. The conditions noted are these: chicken DT40 Tdp1-/-;hTDP1 cells + 20 nM CPT, ATP luminescence, 48 h; series mostly up to 46.2 µM. The procedure, abridged: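 Cell growth measured by CellTiter-Glo luminescence after a minimum 48 h, 37 C compound exposure with 20 nM CPT in Tdp1-knockout DT40 cells stably expressing hTDP1, seeded 400/well; qHTS titration format.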
In general terms: In qHTS, concentration-response curves come from the screen itself.
In the case of `CCOc1ccc(CNC(=O)CCC(=O)N2CCSc3ccccc32)cc1`, the Potency entry is “inactive”. Then `COc1ccccc1CC(=O)Nc1ccc(S(=O)(=O)N2CCCC2)cc1`, with “inactive”; and `Cc1ccccc1OCCSc1nc2ccc(NC(=O)c3ccco3)cc2s1`, with 20.6 µM (active); and `CC1CC(C)CN(C(=O)CCNC(=O)Cn2cnc3ccccc3c2=O)C1` (stereo not drawn), with “inactive”. To `COc1ccc(C(=O)NNC(=S)NC(=O)c2ccccc2)cc1` belongs 9.2 µM (active).

For `CCc1ccc(-n2c(=S)sc3c(=O)n(-c4ccccc4OC)c(=S)[nH]c32)cc1`, the Potency entry is “inactive”. As for `COc1ccc(C(=O)NC2CC(C)(C)NC(C)(C)C2)cc1OC`, the Potency entry was “inactive”. To `N/C(=N\OC(=O)CCCC(=O)O)c1ncc(C(F)(F)F)cc1Cl` belongs “inactive”; to `COc1cc(C2C3=C(CCCC3=O)OC3=C2C(=O)CCC3)ccc1OCC(=O)Nc1ccccc1`, “inactive”; to `CCCCNC(=O)C(=O)c1ccccc1NC(C)=O`, “inactive”. To `CCc1cccc(NC(=O)c2cnc(N3CCOCC3)c3ccccc23)c1` belongs 20.6 µM (active).

Regarding `c1ccc2c(c1)CCc1snnc1-2`, the Potency entry was “inactive”. To `CC(Oc1ccc(Br)cc1)C(=O)NCC(c1ccco1)N1CCCCC1` (stereo not drawn) belongs “inactive”; to `CC1CCN(CC(=O)Nc2nccs2)CC1`, “inactive”; to `CCc1cccc(C)c1NS(=O)(=O)c1ccc(-c2cc(C)no2)s1`, 0.411 µM (active).

As for `Cc1nc2sc3c(c2c(=O)n1NC(=O)CCl)CCCC3`, the Potency entry is “inactive”. Then `O=C(NCCCN1CCOCC1)c1cc(-c2ccccc2F)no1`, with “inactive”; and `O=C(NC1CCCCC1)n1c(=O)oc2cc(S(=O)(=O)N3CCCCC3)ccc21`, with “inactive”; and `CSCCC(C(=O)NC1=NCCS1)N1C(=O)c2ccccc2C1=O` (stereo not drawn), with “inactive”. Then `CN(C)Cc1c(O)ccc2c(=O)c(-c3ccccc3Cl)coc12`, with “inactive”; and `CCOc1ccc(NC(=O)CN(Cc2ccccc2)S(=O)(=O)c2ccc(Cl)cc2)cc1`, with “inactive”; and `CCN(CC(=O)Nc1c(F)cccc1F)C(=O)Cc1cccs1`, with “inactive”. To `CC(C)c1ccc(NC(=S)NC2CC3C=CC2C3)cc1` (stereo not drawn) belongs 14.6 µM (active); to `O=C(CCNC(=O)c1ccccc1)NN=Cc1ccc(Br)o1`, “inactive”. `Cc1cc(C)c(NC(=O)CN2C(=O)NC(Cc3ccccc3)C2=O)c(C)c1` (stereo not drawn): the Potency result was “inactive”.

As for `COc1ccc(CN2[C@@H](CC(=O)O)c3cc(F)ccc3S2(=O)=O)cc1`, the Potency result is “inactive”. Then `Nc1ccc(N=Nc2ccccc2Cl)c(N)n1`, with “inactive”; and `Cc1cc(C)c(C(N)=O)c(Cl)n1`, with “inactive”; and `COC(=O)C1=C(C(=O)OC)C2(OC1c1ccc(Br)cc1)C(=O)c1ccccc1C2=O` (stereo not drawn), with “inactive”. In the case of `CCc1ccc2oc(-c3ccc(NC(=O)c4cc5ccccc5o4)cc3)nc2c1`, the Potency result was “inactive”.

As for `COc1ccc(N(CC(=O)NCC2CCCO2)C(=O)CCC(=O)Nc2nccs2)c(OC)c1` (stereo not drawn), the Potency result is “inactive”. For `O=C(CN1CCOC1=O)N1CCCC(Nc2ccc(F)c(F)c2)C1` (stereo not drawn), the Potency entry was “inactive”. To `CCCCn1c(SCC(=O)N2CCC(C(=O)OCC)CC2)nc2cc(S(N)(=O)=O)ccc21` belongs “inactive”; to `CN(Cc1ccccc1)C(=O)c1cc2c(=O)n(C)c3ccccc3c2s1`, “inactive”. Then `COCCNC(=O)c1ccc2c(c1)N=C(C)c1cc(C)ccc1S2`, with 0.517 µM (active); and `Cc1ccc(OCCC(=O)OCC(=O)N2c3ccccc3NC(=O)C2(C)C)cc1`, with “inactive”.

As to `CCc1cc2c(=O)n(-c3ccccc3)c(SCC(=O)O)nc2s1`, the Potency entry is “inactive”. Turning to `CC(=O)N/C(=N/c1nc(C)cc(C)n1)Nc1ccc(F)cc1F`, the Potency result is “inactive”. To `COc1cc(/C=C/C(=O)O)cc(S(=O)(=O)Nc2ccccc2C(=O)NCCc2ccccc2)c1OC` belongs “inactive”; to `COc1cccc(/C=C2\Sc3ccc(C(=O)NCC4CCCO4)cc3N(C)C2=O)c1` (stereo not drawn), 18.4 µM (active).

Turning to `CC(=O)N1CCc2cc(Br)cc(S(=O)(=O)CCC(=O)NCCc3ccc(Cl)cc3)c21`, the Potency entry was “inactive”. Then `NC(=O)C1=C[C@@H](c2csc3ccccc23)C[C@@H](OCc2ccc(CO)cc2)O1`, with 25.9 µM (active); and `CCCc1cc(=O)[nH]c(SCC(=O)c2c(N)n(CC(C)C)c(=O)n(C)c2=O)n1`, with 7.31 µM (active); and `COc1ccc(OCCCCN2CCC(C)CC2)cc1`, with “inactive”. Then `O=C(Nc1ccccc1)O/N=C1\CCCCC1c1ccc([N+](=O)[O-])cc1[N+](=O)[O-]` (stereo not drawn), with “inactive”; and `CCOC(=O)Cc1ncccc1C(=O)Nc1ccc(OC)cc1`, with “inactive”. As to `COc1ccc(Sc2nc(-c3ccccc3)ncc2OC)cc1`, the Potency result was “inactive”.

In the case of `COc1ccccc1OCC(O)CN1CCOCC1` (stereo not drawn), the Potency result was “inactive”.

`CN1CCN(C(=O)c2ccc(-c3ccc(Br)cc3)o2)CC1`: the Potency entry is “inactive”.

`COc1ccc(-c2cc(C)nc3nc(N)nn23)cc1`: the Potency result is “inactive”. To `COc1ccc(Cc2nc(-c3ccccn3)no2)cc1OC` belongs “inactive”; to `COc1cc(/C=N/NC(=O)c2cc(-c3ccccc3C)nc3ccccc23)cc(OC)c1O`, 5.8 µM (active). Turning to `CSCCC(NS(=O)(=O)c1ccc(C)cc1)C(=O)N1CCCC1` (stereo not drawn), the Potency entry was “inactive”. Then `COc1ccc(CNC(=O)C(=O)NCC2OCCN2C(=O)c2ccc(OC)cc2)cc1` (stereo not drawn), with “inactive”; and `COc1cccc(Nc2nc3ccccc3c3nncn23)c1`, with 16.4 µM (active). Then `O=C(c1ccc(Cl)cc1)n1nc(-c2cccnc2)nc1NCc1ccc(F)cc1`, with “inactive”. To `O=C(CCNC(=O)Cn1ccc2ccccc2c1=O)NCCC1=CCCCC1` belongs “inactive”; to `C=CCOc1nc2c(c(=O)n(C)c(=O)n2C)n1Cc1ccc(Cl)cc1Cl`, 18.4 µM (active); to `Cc1cc(NC(=O)CSc2ncc(C(F)(F)F)cc2Cl)no1`, “inactive”. `O=c1c(-c2ccccc2)coc2c(CN3CCOCC3)c(O)ccc12`: the Potency result is “inactive”. As for `O=C(Nc1cc(C(F)(F)F)ccc1Cl)c1cc2nc(-c3ccc4c(c3)OCO4)cc(C(F)(F)F)n2n1`, the Potency result was “inactive”. To `N=C(N)SCc1cccc2ccccc12` belongs 18.4 µM (active); to `COCC1CCCN(Cc2nc(-c3ccc4c(c3)OCO4)no2)C1` (stereo not drawn), “inactive”.
